The structures appear in SMILES notation. Screen size: about 69,000 compounds; about 420 (0.61%) showed an effect of 50% or more. What follows is part of a selection rich in strong results, with near analogues and random picks from the rest.

The target in the test is T1, Histidine--tRNA ligase (Leishmania infantum) (UniProt A4I591).
T1 sequence (whole entry): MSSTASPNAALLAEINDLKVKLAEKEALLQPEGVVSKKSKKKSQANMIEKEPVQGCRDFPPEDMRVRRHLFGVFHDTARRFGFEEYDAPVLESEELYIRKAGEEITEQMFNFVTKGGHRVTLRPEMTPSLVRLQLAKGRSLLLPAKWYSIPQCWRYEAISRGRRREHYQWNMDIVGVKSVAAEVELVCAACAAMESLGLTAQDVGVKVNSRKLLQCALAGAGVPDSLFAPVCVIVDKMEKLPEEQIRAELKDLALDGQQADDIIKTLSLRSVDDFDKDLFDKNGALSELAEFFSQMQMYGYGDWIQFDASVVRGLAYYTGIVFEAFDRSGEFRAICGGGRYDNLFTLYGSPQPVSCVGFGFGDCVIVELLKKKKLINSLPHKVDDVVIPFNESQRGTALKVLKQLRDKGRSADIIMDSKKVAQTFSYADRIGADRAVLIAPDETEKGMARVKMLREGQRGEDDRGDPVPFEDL
Put plainly: Leishmania infantum Histidine tRNA synthetase (LdHisRS). As to conditions: 30 µM. The format is functional. More on the design: scale not given: in the data most compounds retested in dose-response had high values.
In the case of `O=C([C@H]1CN(Cc2ccoc2)C[C@H]2OCC[C@@H]12)N1CCCCO1`, the Percent Effect worked out at 22.2%.

With `Cc1ccc(CN2CC[C@@H]3O[C@@H](C(=O)N4CCN(C)CC4)C[C@@H]32)cc1`, the Percent Effect turned out to be 9.62%. On to `Cn1nc2c(cc1=O)CN(CCc1nc3ccccc3c(=O)[nH]1)CC2`, for which the Percent Effect was found to be 53.9%.

Turning to `Cc1nc(CN2C[C@@H]3CN(c4ncc(F)cn4)C[C@@H]3C2=O)cs1`, the Percent Effect was found to be 19.7%. Turning to `O=C(c1cc(-c2ccco2)nc2c(Cl)cccc12)N1C[C@H]2CNC[C@H]2C1`, the Percent Effect stood at 53.3%. As for `Cc1ccc(C)n1-c1ccc(C(=O)NCCNc2ncccn2)cc1`, the Percent Effect was 53%. The same measure for `COc1ccccc1C1CC(=O)Nc2c1c(=O)[nH]n2C1CCCC1` (stereo not given): 14.3%; for `O=C1CC(c2ccccc2F)c2c(n3ccsc3nc2=O)N1` (stereo not given): 11.7%; for `Cc1ccc2[nH]c(CO[C@H]3CN(c4ccc(C#N)cn4)C[C@H]3F)nc2c1`: 69.4%.

Take `Cn1ccnc1Sc1ccc(S(N)(=O)=O)cn1`: the Percent Effect is 10.3%. With `Cc1nc(-c2ccc(CC(=O)N3CCN(C(=O)C(C)C)CC3)cc2)cs1`, the Percent Effect is 63.6%. The same measure for `COCCN1C[C@H]2CC[C@@H]1CN(Cc1cc(=O)c3cc(C)ccc3[nH]1)C2`: 40.6%; for `O[C@]1(c2ccccn2)CC[C@@H]2CN(Cc3cccc4ncccc34)C[C@@H]21`: 27.8%; for `Cn1cc(NC(=O)N2CCC(Cc3ccccc3)CC2)ccc1=O`: 101%.

Consider `CCCS(=O)(=O)N1C[C@@H](Oc2ccccn2)[C@H]2OCCC[C@H]21`, for which the Percent Effect was 9.73%. Then `COc1ccccc1N1CCC(NCc2c(C)noc2C)C1` (stereo not given), with 7.14%; and `CNC(=O)[C@H]1C[C@@H]2CCN(Cc3ccc4c(c3)OCO4)C[C@@H]2O1`, with 14.6%; and `Cc1nn(C)c(C)c1S(=O)(=O)N1CC[C@@H]2O[C@@H](C)C[C@H]2C1`, with 7.69%.

On to `CC(C)CN1C(=O)CO[C@@H]2CN(C(=O)N(C)C)C[C@H]21`, for which the Percent Effect was 8.77%.

As for `O=C(N[C@@H]1CN(c2ncccn2)[C@@H]2CCCO[C@@H]21)c1cnccn1`, the Percent Effect is 18.9%. Then `CN1CCCCC1c1cncc(N2CCC(O)CC2)n1` (stereo not given), with 14.5%; and `COCCN1CCC(C)(c2cc(O)[nH]n2)CC1`, with 50%.

With `CNC(=O)[C@@]12CCO[C@@H]1CCN(S(=O)(=O)c1ccccc1)C2`, the Percent Effect amounted to 15%.

For `CN(C)C[C@@H]1C[C@@H]2CN(C(=O)Cc3cccs3)CC[C@@H]2N1C`, the Percent Effect is 6.42%.

As for `c1ccc2c(c1)CCN(c1ncnc3sc4c(c13)CCNC4)C2`, the Percent Effect was determined as 15.1%. `O=C(NCc1ccco1)[C@H]1CC[C@@H]2[C@@H](CCN2Cc2nccs2)O1`: the Percent Effect worked out at 31.5%. The same measure for `O=C(c1ccc[nH]1)N1C[C@H]2CC[C@@H]1CN(c1ncccn1)C2`: 21.7%; for `CNC(=O)NC(=O)CN1CCN(CC2CC2)c2ccccc21`: 31.2%. As for `CC(C)CNc1nc(C(=O)/N=c2\[nH]nc(C(C)(C)C)s2)cs1`, the Percent Effect is 1.91%. With `FC(F)(F)c1cccc(C2(CNCc3cc[nH]c3)CCOCC2)c1`, the Percent Effect amounted to 12.7%.

As to `Cc1nnc([C@@]23CCO[C@@H]2CCN(Cc2nccs2)C3)o1`, the Percent Effect is 7.92%. The same measure for `Cn1cccc(NC(=O)N2CCC(Cc3ccccc3)C2)c1=O` (stereo not given): 106%. The same measure for `O=C(Nc1cccc2ccccc12)N1CCC(N2CCSCC2)CC1`: 18.3%; for `COc1c(NC(=O)N(C)CCOc2ccccc2)c(C)nn1C`: 24.1%. With `CCCn1cc(NC(=O)c2ccc(N(C)CC)cc2)ccc1=O`, the Percent Effect was found to be 31.5%.

As to `O=C(c1ccco1)N1CC[C@@H]2O[C@@H](COCC3CCOCC3)CC[C@@H]21`, the Percent Effect came out at -0.84%. As for `CCOc1cccc(C(=O)N2C[C@H]3CC[C@@H]2CN(C(=O)C2CCC2)C3)c1`, the Percent Effect came out at 4%. The same measure for `Cn1cc(NC(=O)c2cccc3cccnc23)ccc1=O`: 20.5%; for `CC(C)c1ccccc1NC(=O)N1C[C@@H]2CC[C@H](C1)N(C)C2=O`: 11.8%. Consider `c1ccc(-c2nnc(CN3C[C@@H]4CC[C@H](C3)N(CC3CCC3)C4)o2)cc1`, for which the Percent Effect is 21.3%. `Cc1nn(C)c(C)c1C1CCCN1Cc1nc(C)c2ccccc2n1` (stereo not given): the Percent Effect is 46%.

Consider `Cc1nccn1-c1ccc(NS(=O)(=O)c2cnn(C(C)C)c2)cn1`, for which the Percent Effect is 50.6%.

Regarding `COCc1nc(CNc2cccc(-c3csc(C)n3)c2)cs1`, the Percent Effect stood at -6.67%.

`Cc1n[nH]c(C)c1-c1c(C#N)c(N)nc2c1CCc1[nH]ccc1-2`: the Percent Effect stood at 108%. The same measure for `Cn1nc(Cn2ccnc2)c2c1CN(c1ncccn1)C2`: 3.51%; for `CCOc1ccc(CN2CCN(CCOC)[C@@H]3CS(=O)(=O)C[C@@H]32)cc1`: 25%. Then `O=C(Nc1cccnc1)C1Cc2nc(-c3ccsc3)sc2N1CC1CC1` (stereo not given), with 62.5%; and `CN1CCCN(C(=O)c2nc3c(s2)CCCN3CC2CC2)CC1`, with 48%. Then `Cc1cccc(CN2C[C@@H]3COC[C@]3(CNC(=O)C3CC3)C2)c1`, with 11.9%; and `CC(=O)N1CC[C@H]2OCC[C@@H](C(=O)NCc3ccco3)[C@@H]2C1`, with 10.1%; and `CC(Cn1cccn1)NC(=O)C1=Cc2ccccc2OC1` (stereo not given), with 16%.

Turning to `Cc1ocnc1C(=O)N1CCN(C(=O)CC(C)C)[C@@H]2CS(=O)(=O)C[C@@H]21`, the Percent Effect came out at 6.67%. Then `COc1ccc(CNCC2CCN(c3ccccc3OC)C2)cc1O` (stereo not given), with 16.1%. Then `CN(Cc1cccnc1)[C@@H]1CN(Cc2ccccn2)[C@@H]2CCCO[C@H]12`, with 8.33%; and `O=C(c1cscn1)N1CCO[C@H]2[C@@H](Oc3ccccn3)CC[C@@H]21`, with 7%.

These data come from ChEMBL document CHEMBL3988442, “University of Dundee, Small-Polar-MMV Screening Library” (2021).
